{"source": "paper PMC5540273", "about": "(PLoS ONE, 2017)", "data": [{"test_system": "EPHB6", "units": {"Kd": "nM"}, "values": [{"molecule": "COc1ccc(Nc2nccc(N3CCC(NC(=O)C(C)c4ccc(Cl)cc4)CC3)n2)cc1", "note": "(centres unmarked) [GSK1379812];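 further: kd values determined as follow-up on hits from a single-replicate KINOMEscan panel screen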", "Kd": "> 10000"}, {"molecule": "FC(F)(F)c1ccccc1-c1cc(-c2c[nH]nc2-c2ccccn2)ccn1", "note": "[GW679396]", "Kd": 8500}, {"molecule": "Nc1ncnc2occ(-c3ccc4c(c3)CCN4C(=O)Cc3cc(F)ccc3F)c12", "note": "[GSK2645446]", "Kd": 500}, {"molecule": "COC(=O)C(NC(=O)NC1CCN(c2ccnc(Nc3ccc(F)cc3)n2)C1)c1ccccc1", "note": "(centres unmarked) [GSK1379712]", "Kd": 58}]}, {"test_system": "ERBB2", "units": {"Kd": "nM"}, "values": [{"molecule": "CS(=O)(=O)CCNCc1nc(-c2ccc3ncnc(Nc4ccc(OCc5ccccc5)c(Cl)c4)c3c2)cs1.Cl", "note": "[GW582764]", "Kd": 4}, {"molecule": "CS(=O)(=O)CCNCc1nc(-c2ccc3ncnc(Nc4ccc5c(cnn5Cc5ccccc5)c4)c3c2)cs1.Cl.Cl", "note": "[GW569716]", "Kd": 1.1}, {"molecule": "Cn1cncc1-c1cc2c(Nc3ccc(OCc4ccccc4)cc3)ncnc2cn1", "note": "[GW281179]", "Kd": 17}, {"molecule": "COc1cc2ncnc(Nc3cccc(Br)c3)c2cc1OC.Cl", "note": "[GI230329]", "Kd": 85}]}, {"test_system": "T1, ERK8", "T1 construct": "gene MAPK15", "units": {"Kd": "nM"}, "values": [{"molecule": "O=C(Nc1n[nH]c2nc(-c3cccs3)c(Br)cc12)C1CC1", "note": "[SB-735297]", "Kd": 130}, {"molecule": "Cc1cccc2c(-c3ccncn3)c(-c3ccc(F)cc3)nn12", "note": "[GW515532]", "Kd": "> 10000"}, {"molecule": "O=C(Nc1n[nH]c2cc(-c3ccsc3)ccc12)C1CC1", "note": "[SB-732932]", "Kd": 48}]}, {"test_system": "GAK", "units": {"Kd": "nM"}, "values": [{"molecule": "c1ccc(-c2ccnc3[nH]ccc23)cc1", "note": "[SB-693578]", "Kd": 3700}, {"molecule": "COc1cccc(C2=C(Nc3cc(Cl)c(O)c(Cl)c3)C(=O)NC2=O)c1", "note": "[SB-390767]", "Kd": "> 10000"}, {"molecule": "COc1cc2ncnc(Nc3cccc(Br)c3)c2cc1OC.Cl", "note": "[GI230329]", "Kd": 29}]}, {"test_system": "GSK3A", "units": {"Kd": "nM"}, "values": [{"molecule": "O=C(Nc1n[nH]c2nc(-c3cccs3)c(Br)cc12)C1CC1", "note": "[SB-735297]", "Kd": 91}, {"molecule": "COc1ccc(CSc2nnc(-c3ccc4nccn4c3)o2)cc1C(F)(F)F", "Kd": 250}, {"molecule": "COc1ccc(CSc2nnc(-c3ccc4ncsc4c3)o2)cc1C(F)(F)F", "Kd": 79}, {"molecule": "O=C(Nc1n[nH]c2nc(-c3ccco3)c(Br)cc12)C1CCN(Cc2ccccc2)C1.O=C(O)[C@H](O)[C@@H](O)C(=O)O", "note": "(centres unmarked) [SB-742034]", "Kd": 130}, {"molecule": "O=c1cc(N2CCOCC2)nc2n(Cc3ccccc3F)ccn12", "note": "[GSK2297428]", "Kd": "> 10000"}, {"molecule": "O=C(Nc1n[nH]c2nc(-c3cccs3)c(Br)cc12)C1CCCC1", "note": "[SB-743341]", "Kd": 62}]}, {"test_system": "GSK3B", "units": {"Kd": "nM"}, "values": [{"molecule": "COc1ccc(CSc2nnc(-c3ccc4nccn4c3)o2)cc1C(F)(F)F", "Kd": 22}, {"molecule": "COc1ccc(CSc2nnc(-c3ccc4ncsc4c3)o2)cc1C(F)(F)F", "Kd": 39}, {"molecule": "O=C(Nc1n[nH]c2nc(-c3cccs3)c(Br)cc12)C1CCCC1", "note": "[SB-743341]", "Kd": 120}]}]}
